# SARS 3CLpro inh: SARS-CoV 3CLpro protease inhibitors, primary screen, biochemical, quenched FRET. Replicase polyprotein 1ab (Severe acute respiratory syndrome coronavirus), P0C6X7. recombinant SARS-CoV 3CLpro, quenched FRET peptide cleavage. inhibition, % at 6 µM. 290,000 compounds, 0.14% hits. AID 1706, 2009; in the data active = inhibition above about 12%
# GDH-TPI counter-1: GDH-TPI coupling enzyme inhibitors, primary screen, artefact control for M. tuberculosis FBA inhibitor project, biochemical, absorbance, full deck. 360,000 compounds, 1.2% hits. inhibition, % at 4.8 µM. GDH-TPI coupled enzyme counterscreen, NADH absorbance; in the data active = inhibition above about 30%;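 also: 0% = DMSO wells and 100% = wells lacking the enzyme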
# BH1578 lux ind: inducers of Vibrio cholerae quorum light production without autoinducers, primary screen, BH1578 luxS cqsA deficient, single point. V. cholerae BH1578 lux reporter, luminescence, 6 h. activation, % at 18.7 µM. 350,000 compounds, 0.16% hits. AID 588436, 2011; in the data active = activation mostly above about 9.7%, no sharp cut-off
# FBA Mtb inh: Mtb FBA enzyme inhibitors, primary screen, biochemical, fluorescence, strain H37Rv. inhibition, % at 1 µM. 360,000 compounds, 2.3% hits. Fructose-bisphosphate aldolase (Mycobacterium tuberculosis (strain ATCC 25618 / H37Rv)), …. purified M. tuberculosis FBA, fluorescence read-out;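 also: 0% = vehicle and 100% = reference inhibitor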
# Target sequence (P9WQA3 whole entry, looked up): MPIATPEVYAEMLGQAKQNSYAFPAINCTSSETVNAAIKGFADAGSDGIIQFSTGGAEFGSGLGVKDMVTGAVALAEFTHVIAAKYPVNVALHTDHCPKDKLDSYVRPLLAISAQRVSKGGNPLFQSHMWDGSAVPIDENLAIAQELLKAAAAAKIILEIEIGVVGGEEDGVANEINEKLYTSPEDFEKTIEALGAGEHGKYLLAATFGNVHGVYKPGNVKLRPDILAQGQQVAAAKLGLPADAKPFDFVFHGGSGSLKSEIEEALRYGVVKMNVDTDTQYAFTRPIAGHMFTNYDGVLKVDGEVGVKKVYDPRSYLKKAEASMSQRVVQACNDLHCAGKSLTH
# PrPC TRFRET: inhibitors of human cell surface prion protein PrPC, primary screen, cell-based, TR-FRET; inhibition, % at 13.8 µM; AID 720596, 2013; 370,000 compounds, 0.43% hits; TR-FRET read-out; Major prion protein (Homo sapiens), P04156; in the data active = inhibition above about 24%; also: 0% = median of the test wells and 100% = reference compound wells
# Mtb FBA inh conf: M. tuberculosis aldolase blockers, biochemical, fluorescence, strain H37Rv, confirmation; 5,600 compounds, 78% hits; AID 651616, 2012; inhibition, % at 1 µM; shares compounds with FBA Mtb inh; purified M. tuberculosis FBA, fluorescence read-out;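 also: 0% = vehicle wells and 100% = reference inhibitor wells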
# GDH-TPI counter-2: GDH-TPI coupling enzyme inhibitors, artefact control for M. tuberculosis FBA inhibitor project, biochemical, fluorescence, high throughput; shares compounds with FBA Mtb inh; GDH-TPI coupled enzyme counterscreen; inhibition, % at 1 µM; 5,600 compounds, 81% hits; AID 652141, 2013; in the data active = inhibition above about 10%
# GDH-TPI DR: GDH-TPI coupling enzyme inhibitors, dose response, artefact control for M. tuberculosis FBA inhibitor project, biochemical, fluorescence, IC50 | shares compounds with FBA Mtb inh | GDH-TPI coupled enzyme assay, artifact counterscreen | IC50, µM | 170 compounds, 79% hits; call rule not given here
# An asterisk follows results filed as active; i = inactive; . = no result given; + = active, no number. Hits are enriched below; roughly 3.9% of the tested compounds scored in any of these assays. Rule as the data show it, unless noted: active = inhibition above about 27%; inactive = the rest.
SMILES,SARS 3CLpro inh,GDH-TPI counter-1,BH1578 lux ind,FBA Mtb inh,PrPC TRFRET,Mtb FBA inh conf,GDH-TPI counter-2,others
Cc1cc(CC(=O)O)c2oc(-c3ccoc3)cc(=O)c2c1,.,.,.,.,-1,.,.,
CCOC(=O)c1nc(-c2ccccc2)oc1N1CCOCC1,1,4,0,97*,-4,120*,95*,
CCc1c(C)nc2c(-c3ccccc3)c[nH]n2c1=O,-6,6,i,33*,-10,15,9,GDH-TPI DR=8.1*
c1cc(-c2ccc(N3CCOCC3)cc2)n2cnnc2c1,.,18,-1,92*,-30,174*,151*,
Cc1ccc(S(=O)(=O)N2CCN(S(=O)(=O)c3ccccc3Br)CC2)cc1,.,-3,1,0,-8,.,.,
O=C1C2C(c3ccccc3)C=CC(c3ccccc3)C2C(=O)N1c1ccncc1 (centres undefined),1,-9,0,-3,-1,.,.,
C[C@@H](NC(=O)[C@@H]1CCCN1C(=O)[C@@H]1CCCN1C(=O)c1cccc(Cl)c1)c1ccccc1,.,.,.,.,-12,.,.,
Cc1cccn2c(=O)c3cc(C(=O)NC4CCCC4)sc3nc12,-2,17,i,91*,-13,66*,51*,
CCNC(=O)C1(C)CCN1CCC(=O)c1ccc(C)cc1 (centres undefined),.,11,3,5,3,.,.,
CCCCN1CC(COCc2ccccc2)Oc2cccc(Oc3ccc(SC)c(C)c3)c2S1(=O)=O (centres undefined),.,.,.,.,-5,.,.,
S=c1[nH]cc(-c2ccccc2)[nH]1,2,-4,i,53*,1,60*,60*,
O=C(N/N=C/c1ccccc1F)c1cc2c(ccc3ccccc32)o1,1,13,i,30*,2,54*,36*,
O=C1NC(c2cccc(OCc3ccccc3)c2)Nc2ccccc21 (centres undefined),.,0,6,42*,13,168*,134*,
COC(=O)C[C@@H]1C=C[C@H](NC(=O)c2cnccn2)[C@@H](CO)O1,.,.,.,.,-6,.,.,
COc1ccc(N2C(=O)c3ccccc3NC(=O)C2C(=O)Nc2ccc3c(c2)OCCO3)cc1 (centres undefined),.,.,.,.,5,.,.,
COc1cc2c(cc1OC)C(c1c(Cl)cccc1Cl)=NCC2,.,.,.,0,13,.,.,
CCOC(=O)c1cc2c(=O)n3ccccc3nc2n(CCCOC)c1=NC(=O)c1cccnc1,-4,.,.,.,.,.,.,
CN(CC(=O)Nc1cccc(F)c1)CC(=O)Nc1ccccc1Oc1ccccc1,3,-3,i,1,4,.,.,
O=c1nc2n(CCO)c3ccccc3cc-2c(=O)[nH]1,.,16,.,96*,-20,77*,56*,
Nn1c(SCC(=O)NC2CCCC2)nnc1C(F)(F)F,.,6,i,-1,-7,.,.,
CCOc1ccc(C(C(=O)NCC2CCCO2)N(C(=O)c2snc(C(N)=O)c2N)c2cccc(F)c2)cc1 (centres undefined),-3,9,0,34*,-4,91*,72*,
COc1ccc([C@H](C#Cc2ccccc2)CC(=O)O)cc1OC1CCCC1,.,.,.,.,2,.,.,
COc1ccc(OC)c(-n2c(C)ccc2-c2ccc(S(C)(=O)=O)cc2)c1,5,19,i,91*,-1,87*,97*,
CCn1cc(C(=O)NCc2cccnc2)c(=O)c2cc(F)c(N3CCN(C(=O)c4ccco4)CC3)cc21,0,3,-1,48*,17,53*,45*,
Cc1ccc(S(=O)(=O)Nc2nc3ccccc3nc2NCC2CCCO2)c(C)c1 (centres undefined),3,15,-1,30*,-2,108*,92*,

# Screening data deposited in PubChem by several laboratories.
